Measured values published in PubChem BioAssay AID652053 (Broad Institute, 2013).
The whole screen tested about 1,300 compounds, of which about 930 (72%) were called active.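 How the source made its calls: active means fitted curve reaches 40% activation signal increase at or below the top valid tested concentration in every replicate test; inconclusive means replicate tests disagree in their calls; inactive means all replicate tests inactive, including effects opposite the expected signal rise.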 So high a share suggests a set chosen from earlier hits. Only a sample is shown. Measured potencies and affinities stand elsewhere.

experiment: miR-122 inhibitors in Huh7 reporter cells, dose response, cell-based, Huh7 psiCHECK-miR122, Renilla luciferase, cherry-pick (AID 652053); conditions: 48 h; series mostly up to 35 µM

outcome, inactive:
Fc1ccc(CSc2nnc(-c3cccnc3)o2)cc1
C[C@H](CO)N1C[C@H](C)[C@H](CN(C)C(=O)Nc2cccc3ccccc23)Oc2ccc(N(C)C)cc2CC1=O
CC(C)CC#Cc1ccc2c(c1)O[C@@H](CN(C)C(=O)C1CCC1)[C@@H](C)CN([C@H](C)CO)S2(=O)=O
C[C@H](CO)N1C[C@H](C)[C@@H](CN(C)S(C)(=O)=O)Oc2cc(C#Cc3ccccc3)ccc2S1(=O)=O
COC(=O)CCCCCC(CCC(=O)OC)NC(C)=O (stereo not drawn)
COC(=O)C[C@H]1CC[C@@H]2[C@@H](COc3ccc(NS(=O)(=O)c4ccc(C)cc4)cc3C(=O)N2C)O1
CC(C)NC(=O)COC(=O)c1ccc(NS(=O)(=O)c2ccc3c(c2)OCCO3)cc1
COC(=O)C[C@H]1CC[C@H]2[C@H](COc3ccc(NS(=O)(=O)c4ccc(C)cc4)cc3C(=O)N2C)O1
COC(=O)C[C@@H]1CC[C@H]2[C@H](COc3ccc(NS(=O)(=O)c4ccc(C)cc4)cc3C(=O)N2C)O1
COC(=O)C[C@@H]1CC[C@@H]2[C@@H](COc3ccc(NS(=O)(=O)c4ccc(C)cc4)cc3C(=O)N2C)O1
CN(C)S(=O)(=O)NC(c1ccccc1)c1ccccc1
O=C(COC(=O)c1cccc(NS(=O)(=O)/C=C/c2ccccc2)c1)Nc1ccccc1OC(F)F
Cc1noc(C)c1S(=O)(=O)N(C)C[C@@H]1Oc2c(NC(=O)C3CCCCC3)cccc2C(=O)N([C@H](C)CO)C[C@@H]1C
C[C@H](CO)N1C[C@H](C)[C@@H](CN(C)S(=O)(=O)c2cccs2)Oc2c(NC(=O)C3CCOCC3)cccc2C1=O
COCC(=O)N1[C@H](CO)[C@H](c2ccccc2)[C@@H]1CNC(=O)c1ccccn1
COCC(=O)NC[C@H]1N[C@H](CO)[C@@H]1c1ccc(C2=CCCCC2)cc1
O=C(COC(=O)c1c2c(nc3ccccc13)CCN(Cc1ccccc1)C2)Nc1c(F)cccc1F
O=C(O/N=C1\CCS(=O)(=O)c2sccc21)c1ccccc1
CCCCNC(=O)CN1C(=O)NC2(CCOc3ccccc32)C1=O (stereo not drawn)
CCC(=O)N1[C@H](CO)[C@@H]2c3ccccc3N(C(=O)c3ccccc3F)C[C@@H]21
O=C(c1ccccc1F)N1C[C@H]2[C@@H](c3ccccc31)[C@@H](CO)N2C(=O)C1CCCC1
O=C(Nc1ccccc1F)N1C[C@@H]2[C@H](c3ccccc31)[C@@H](CO)N2C(=O)C1CCCC1
O=C(NC[C@@H]1[C@H](c2ccccc2)[C@@H](CO)N1C(=O)C1CC1)NC1CCCC1
